Measurements from PubChem BioAssay (NCI).
The panel holds about 83,000 compounds, 20% with a hit somewhere; the sample as a whole holds those more often.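 Step 1: grow cells in 96-well plates. Step 2: add test compound at a single concentration. Step 3: incubate 48 h. Step 4: record percent growth.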 Unmarked numbers belong to inactive results. Activity calls are given as the source filed them. The calls were made as follows: active = growth percent below 10; inactive = the rest.

Test system: SF-295 CNS
Assay: NCI-60 one-dose screen, 48 h (100 = growth as untreated, 0 = no growth, -100 = all killed)
Settings: 10 µM unless noted

| SMILES | growth |
| --- | --- |
| CCOC(=O)C(=Cc1c(-c2ccccc2)[nH]c2ccccc12)C(=O)OCC | -10.2% (active) |
| COc1ccc(C2=NN(c3ccc(S(N)(=O)=O)cc3)C(c3ccc(Cl)cc3)C2)c(O)c1 (centres undefined) | 46.3% |
| CCOC(=O)C1=C(C)n2nc(CC#N)c(C#N)c2NC1c1ccc(Cl)cc1 (centres undefined) | 102% |
| CCOC(=O)c1sc(/N=C2\NC(=O)/C(=C/c3ccc(N4CCN(C)CC4)cc3)S2)nc1C | 102% |
| CC(C)NS(=O)(=O)c1cccc(-c2ccc3c(=O)n(CCCN)c4c(c3c2)C(=O)c2ccccc2-4)c1 | 104% |
| COc1cc2nc3c(=O)n(CCN(C)C)cnn3c(=O)c2cc1OC | 99.5% |
| COc1ccc(/C(=N\O)c2cc(C)c(OC)c(C)c2)cc1O | 29.7% |
| COc1cc(C2=NN(c3ccccc3)C(c3cccc(Nc4ccnc5cc(C(F)(F)F)ccc45)c3)C2)cc(OC)c1OC (centres undefined) | 64.8% |
| Nc1c(C(=O)Nc2ccccn2)sc2nc3c(cc12)CCCC3 | 34% |
| COc1ccc(-c2cc(-c3nnc(SCC(=O)Nc4ccc(C(C)=O)cc4)o3)c3ccccc3n2)cc1 | 42.5% |
| Nc1c(C(=O)Nc2ccccn2)sc2nc3c(cc12)CCCCC3 | 15.4% |
| Sc1cccc2cccnc12 | 47.1% |
| C=CCn1c(SCC(=O)Nc2ccc(C(=O)/C=C/c3cc(OC)c(OC)c(OC)c3)cc2)nnc1-c1ccc(Cl)cc1 | 38.9% |
| O=C(/C(=C\c1c(-c2ccccc2)[nH]c2ccccc12)S(=O)(=O)c1ccccc1)c1ccccc1 | -6.63% (active) |
| COc1ccc2[nH]c(=O)c(/C=C/C(=O)/C=C/c3ccc(O)c(OC)c3)cc2c1 | 17.5% |
| COc1cc(-c2cn(-c3ccc(Cl)c(Cl)c3)c(=O)[nH]2)cc(OC)c1OC | 104% |
| Cc1cc(C)c2nc(Nc3nc(C)c(C)c(=O)[nH]3)nc(C)c2c1 | 11% |
| COc1ccc2cc(/C=C3\N=C(c4cc(OC)c(OC)c(OC)c4)OC3=O)c(OC)nc2c1 | 98.7% |
| COC(=O)/C=C1\SC(=Nc2cccc(OC)c2)N(CCc2c[nH]c3ccccc23)C1=O | 61.9% |

| SMILES | growth |
| --- | --- |
| O=C1Nc2ccc(Br)cc2/C1=N\N=C/c1cn(Cc2ccccc2)c2ccccc12 | 95.9% |
| COc1cc(-c2nn(-c3ccc(Br)cc3)cc2CO)ccc1O | 98.6% |
| CCCCc1ccc(N=Nc2ccc(OCC[N+](C)(C)C)cc2)cc1 | 32.9% |
| CCN1CCN(c2ccc(NC(=O)Nc3nc4ccc(-c5ccccc5OC)cc4s3)cc2)CC1 | -79.9% (active) |
| C=C(C)[C@@H]1CC[C@]2(C(=O)O)CC[C@]3(C)[C@H](CC[C@@H]4[C@@]5(C)C[C@@H](CC#Cc6ccccc6C)C(=O)C(C)(C)[C@@H]5CC[C@]43C)[C@@H]12 | 33.1% |
| CCSc1ccc(C2C(Br)C(=O)N2c2cc(OC)c(OC)c(OC)c2)cc1 (centres undefined) | 15.7% |
| CCCCc1nc(Cl)c(C2CC(c3ccc(Cl)cc3)=NN2c2cc(Cl)cc(Cl)c2)[nH]1 (centres undefined) | 74.3% |
| C=C(C)[C@@H]1CC[C@]2(C(=O)OCCOCCOCC[P+](c3ccccc3)(c3ccccc3)c3ccccc3)CC[C@]3(C)[C@H](CC[C@@H]4[C@@]5(C)CC[C@H](C)C(C)(C)[C@@H]5CC[C@]43C)[C@@H]12 | -87.5% (active) |
| O=C1[C@@H](OS(=O)(=O)CC(F)(F)F)[C@H](c2ccc(F)cn2)N1c1cc2c3ccccc3ccc2c2ccccc12 | 83.3% |
| CCOC(=O)c1c(C)nc2c(c1N)/C(=C/c1cccs1)C(=O)N2Cc1ccccc1 | 88% |
| C=CCn1c(SCC(=O)Nc2ccc(C(=O)/C=C/c3ccc(Cl)cc3)cc2)nnc1-c1cc(OC)c(OC)c(OC)c1 | 94.3% |
| O=C1NN(c2ccccc2)C(c2ccc3c(c2)OCO3)N2CCC[C@@H]12 (some centres undefined) | 103% |
| Cc1cnc(SCc2ccc(Cl)cc2Cl)nc1Nc1ccc(Cl)c(Cl)c1 | 92.8% |
| O=C(O)c1cn(C2CC2)c2cc(N3CCN(C(=O)CSc4nnc(-c5ccc(Cl)cc5)n4-c4ccccc4)CC3)c(F)cc2c1=O | 107% |
| N#Cc1ccc(C2C3=C(CCCC3=O)OC3=C2C(=O)c2ccccc2C3=O)cc1 (centres undefined) | 91.7% |
| COc1ccc2c(c1)OC13Oc4cc(OC)ccc4C=C1CCCCC3=C2 | 96.8% |
| C=C1C(=O)O[C@H]2[C@H]1CC/C(COC(=O)/C=C/c1cccnc1)=C\CC[C@@]1(C)O[C@@H]21 | 84.4% |
| COC1=CC2C=C(C3N(c4ccccc4)NC(=O)[C@@H]4CCCN34)C(=O)NC2C=C1 (some centres undefined) | 103% |

Test system: SF-539 CNS
Assay: as above
Settings: 10 µM unless noted

| SMILES | growth |
| --- | --- |
| CCOC(=O)C(=Cc1c(-c2ccccc2)[nH]c2ccccc12)C(=O)OCC | 88.1% |
| COc1ccc(C2=NN(c3ccc(S(N)(=O)=O)cc3)C(c3ccc(Cl)cc3)C2)c(O)c1 (centres undefined) | 89.9% |
| CCOC(=O)C1=C(C)n2nc(CC#N)c(C#N)c2NC1c1ccc(Cl)cc1 (centres undefined) | 96.8% |
| CCOC(=O)c1sc(/N=C2\NC(=O)/C(=C/c3ccc(N4CCN(C)CC4)cc3)S2)nc1C | 100% |
| CC(C)NS(=O)(=O)c1cccc(-c2ccc3c(=O)n(CCCN)c4c(c3c2)C(=O)c2ccccc2-4)c1 | 104% |
| COc1cc2nc3c(=O)n(CCN(C)C)cnn3c(=O)c2cc1OC | 97.7% |
| COc1ccc(/C(=N\O)c2cc(C)c(OC)c(C)c2)cc1O | 2.65% (active) |
| COc1cc(C2=NN(c3ccccc3)C(c3cccc(Nc4ccnc5cc(C(F)(F)F)ccc45)c3)C2)cc(OC)c1OC (centres undefined) | 100% |
| Nc1c(C(=O)Nc2ccccn2)sc2nc3c(cc12)CCCC3 | 39.3% |
| COc1ccc(-c2cc(-c3nnc(SCC(=O)Nc4ccc(C(C)=O)cc4)o3)c3ccccc3n2)cc1 | 12.3% |
| Nc1c(C(=O)Nc2ccccn2)sc2nc3c(cc12)CCCCC3 | 4.89% (active) |
| Sc1cccc2cccnc12 | 53.8% |
| C=CCn1c(SCC(=O)Nc2ccc(C(=O)/C=C/c3cc(OC)c(OC)c(OC)c3)cc2)nnc1-c1ccc(Cl)cc1 | 17.2% |
| O=C(/C(=C\c1c(-c2ccccc2)[nH]c2ccccc12)S(=O)(=O)c1ccccc1)c1ccccc1 | 75.4% |
| COc1ccc2[nH]c(=O)c(/C=C/C(=O)/C=C/c3ccc(O)c(OC)c3)cc2c1 | 8.47% (active) |
| COc1cc(-c2cn(-c3ccc(Cl)c(Cl)c3)c(=O)[nH]2)cc(OC)c1OC | 91.3% |
| Cc1cc(C)c2nc(Nc3nc(C)c(C)c(=O)[nH]3)nc(C)c2c1 | 13.5% |
| COc1ccc2cc(/C=C3\N=C(c4cc(OC)c(OC)c(OC)c4)OC3=O)c(OC)nc2c1 | 101% |
| COC(=O)/C=C1\SC(=Nc2cccc(OC)c2)N(CCc2c[nH]c3ccccc23)C1=O | 83.4% |

| SMILES | growth |
| --- | --- |
| O=C1Nc2ccc(Br)cc2/C1=N\N=C/c1cn(Cc2ccccc2)c2ccccc12 | 99.4% |
| COc1cc(-c2nn(-c3ccc(Br)cc3)cc2CO)ccc1O | 92% |
| CCCCc1ccc(N=Nc2ccc(OCC[N+](C)(C)C)cc2)cc1 | 35.9% |
| CCN1CCN(c2ccc(NC(=O)Nc3nc4ccc(-c5ccccc5OC)cc4s3)cc2)CC1 | -82.6% (active) |
| C=C(C)[C@@H]1CC[C@]2(C(=O)O)CC[C@]3(C)[C@H](CC[C@@H]4[C@@]5(C)C[C@@H](CC#Cc6ccccc6C)C(=O)C(C)(C)[C@@H]5CC[C@]43C)[C@@H]12 | 36% |
| CCSc1ccc(C2C(Br)C(=O)N2c2cc(OC)c(OC)c(OC)c2)cc1 (centres undefined) | -1.17% (active) |
| CCCCc1nc(Cl)c(C2CC(c3ccc(Cl)cc3)=NN2c2cc(Cl)cc(Cl)c2)[nH]1 (centres undefined) | 79.8% |
| C=C(C)[C@@H]1CC[C@]2(C(=O)OCCOCCOCC[P+](c3ccccc3)(c3ccccc3)c3ccccc3)CC[C@]3(C)[C@H](CC[C@@H]4[C@@]5(C)CC[C@H](C)C(C)(C)[C@@H]5CC[C@]43C)[C@@H]12 | -90.3% (active) |
| O=C1[C@@H](OS(=O)(=O)CC(F)(F)F)[C@H](c2ccc(F)cn2)N1c1cc2c3ccccc3ccc2c2ccccc12 | 87.1% |
| CCOC(=O)c1c(C)nc2c(c1N)/C(=C/c1cccs1)C(=O)N2Cc1ccccc1 | 90.7% |
| C=CCn1c(SCC(=O)Nc2ccc(C(=O)/C=C/c3ccc(Cl)cc3)cc2)nnc1-c1cc(OC)c(OC)c(OC)c1 | 96.4% |
| O=C1NN(c2ccccc2)C(c2ccc3c(c2)OCO3)N2CCC[C@@H]12 (some centres undefined) | 111% |
| Cc1cnc(SCc2ccc(Cl)cc2Cl)nc1Nc1ccc(Cl)c(Cl)c1 | 105% |
| O=C(O)c1cn(C2CC2)c2cc(N3CCN(C(=O)CSc4nnc(-c5ccc(Cl)cc5)n4-c4ccccc4)CC3)c(F)cc2c1=O | 105% |
| N#Cc1ccc(C2C3=C(CCCC3=O)OC3=C2C(=O)c2ccccc2C3=O)cc1 (centres undefined) | 30.5% |
| COc1ccc2c(c1)OC13Oc4cc(OC)ccc4C=C1CCCCC3=C2 | 98.4% |
| C=C1C(=O)O[C@H]2[C@H]1CC/C(COC(=O)/C=C/c1cccnc1)=C\CC[C@@]1(C)O[C@@H]21 | 6.08% (active) |
| COC1=CC2C=C(C3N(c4ccccc4)NC(=O)[C@@H]4CCCN34)C(=O)NC2C=C1 (some centres undefined) | 109% |
